# The list shows a part of the results. Calls of active or inactive are those of the source.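 Rule for the calls, unless noted: active = signal rise of 40% or more at 20 µM, treated as a fluorescence artifact; inactive = the rest.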
# Legend:
# [1] = target: Protein Mdm4 (Homo sapiens) + E3 ubiquitin-protein ligase Mdm2 (Homo sapiens) (UniProt O15151+Q00987); test: human Mdm2/MdmX binding disruption – cell-based, luminescence, single concentration, set 2, confirmation (AID 504601;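 active = mean inhibition of the luminescence signal across two replicates at or above 26 percent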); conditions: SaOS-2 split-luciferase Mdm2/MdmX complementation, at 8 µM, stronger effect = higher value
# [2] = HIF-2a driven luciferase blockers, single dose – luminescence, 786-0 RCC cells, confirmation (AID 651580;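 active = mean inhibition across four replicates of at least 40 percent at the single tested concentration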); conditions: HIF-2a luciferase reporter luminescence, overnight, at 18.8 µM, stronger effect = higher value
# [3] = HIF-1a luciferase reporter signal reduction – MiaPaCa-2 cells, single concentration, counter-screen for HIF-2a inhibitor project, confirmation (AID 651589;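 active = mean inhibition of the reporter signal across four replicates at the single tested dose of 50% or more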); conditions: MiaPaCa-2 HIF-1a luciferase reporter, desferoxamine, overnight; at 18.8 µM; stronger effect = higher value
# [4] = target: Tumor necrosis factor receptor superfamily member 10B (Homo sapiens) (UniProt O14763); test: viability loss of caspase-8 NB7 cells with TRAIL – with/without TRAIL, luminescence panel, confirmation (AID 651596; in the data active = activity above about 50%); conditions: NB7 neuroblastoma + caspase-8, TRAIL sensitization, NB7 Caspase-8, with TRAIL, mean of runs, at 10 µM, stronger effect = higher value
# [5] = as above; conditions: NB7 neuroblastoma + caspase-8, without TRAIL, NB7 Caspase-8, without TRAIL, mean of runs, at 10 µM
# [6] = apoptosome-driven caspase-3 activation blockers – biochemical, fluorescence, DEVD-Rh110, 20 µM, confirmation (AID 504614;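 active = mean inhibition of at least 40% at 20 µM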;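 note: plate controls were DMSO wells for no effect and DEVD-CHO caspase inhibitor control wells for full effect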); conditions: reconstituted apoptosome, caspase-3 DEVD-Rh110 fluorescence; at 20 µM; stronger effect = higher value
# [7] = detection-step artefacts after completed caspase reaction – biochemical, fluorescence, Rh110, 20 µM, artefact control for Apaf-1 inhibitor project, confirmation (AID 504615); conditions: quenched caspase reaction, at 20 µM, stronger effect = higher value
# [8] = target: Tumor necrosis factor receptor superfamily member 10B (Homo sapiens) (UniProt O14763); test: compound enhancement of TRAIL-induced cell killing – NB7 cells plus caspase-8, luminescence, panel, dose response (AID 652002); conditions: NB7 neuroblastoma +caspase-8, TRAIL sensitization, luminescence viability, NB7+Caspase-8, with TRAIL, run 1; at 12.5 µM (top of the series)
# [9] = target: Tumor necrosis factor receptor superfamily member 10B (Homo sapiens) (UniProt O14763); test: as above; conditions: NB7 neuroblastoma +caspase-8, TRAIL sensitization, luminescence viability, NB7+Caspase-8, with TRAIL, run 2; at 12.5 µM (top of the series)
# [10] = as above; conditions: NB7 neuroblastoma +caspase-8, no TRAIL, compound-alone cytotoxicity counter-screen, luminescence viability, NB7+Caspase-8, run 1; at 12.5 µM (top of the series) unless noted
# [11] = as above; conditions: NB7 neuroblastoma +caspase-8, no TRAIL, compound-alone cytotoxicity counter-screen, luminescence viability, NB7+Caspase-8, run 2; at 12.5 µM (top of the series) unless noted
# [12] = inhibition of PEG-3 promoter luciferase signal – cell-based, HeLa, luciferase reporter, single concentration, confirmation (AID 602417;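 active = at 20 µM dose, 40% or more inhibition averaged across four replicates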); conditions: HeLa PEG-Prom luciferase reporter, luminescence, overnight; at 20 µM; stronger effect = higher value
# PEG-3 [13] = target: PEG-3 (UniProt Q6IN02); test: inhibition of PEG-3 promoter-driven reporter – cell-based, HeLa, luciferase, CREF/GAPDH counter-screen panel, dose response (AID 624167); conditions: CREF/GAPDH counter-screens; HeLa PEG-Prom luciferase reporter, overnight, run 1, dose range 1, at 100 µM (top of the series) unless noted
# PEG-3 [14] = target: PEG-3 (UniProt Q6IN02); test: as above; conditions: CREF/GAPDH counter-screens; HeLa PEG-Prom luciferase reporter, overnight, run 2, dose range 1, at 100 µM (top of the series) unless noted
# [15] = fluorescence interference of Apaf-1 inhibitor hits, dose response, artefact control for Apaf-1 inhibitor project (AID 588538; call rule not given here); conditions: fluorescence interference counterscreen, Apaf-1 assay format
# [16] = NF-kB reporter suppression in CF airway cells – cell-based, GFP fluorescence, single concentration, confirmation (AID 602472; in the data active = inhibition above about 40%;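 note: stimulus PAF is a Pseudomonas aeruginosa filtrate and not platelet activating factor; plate controls were DMSO wells with stimulus for no effect and unstimulated DMSO wells for full effect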); conditions: KKLEB CF airway cells, PAF-induced NF-kB-GFP fluorescence, overnight; at 5 µM; stronger effect = higher value
# [17] = NFkB reporter suppression in cystic fibrosis bronchial cells – cell-based, uHTS hits, panel, cytotoxicity readout, dose response (AID 624344); conditions: CF bronchial epithelial cells, PAF-induced NFkB reporter inhibition, with PAF, run 1; at 79 µM (top of the series) unless noted
# [18] = as above; conditions: CF bronchial epithelial cells, PAF-induced NFkB reporter inhibition, with PAF, run 2; at 79 µM (top of the series) unless noted
# Tumor necrosis factor receptor superfamily member 10B (Homo sapiens), sequence (O14763 whole entry, looked up): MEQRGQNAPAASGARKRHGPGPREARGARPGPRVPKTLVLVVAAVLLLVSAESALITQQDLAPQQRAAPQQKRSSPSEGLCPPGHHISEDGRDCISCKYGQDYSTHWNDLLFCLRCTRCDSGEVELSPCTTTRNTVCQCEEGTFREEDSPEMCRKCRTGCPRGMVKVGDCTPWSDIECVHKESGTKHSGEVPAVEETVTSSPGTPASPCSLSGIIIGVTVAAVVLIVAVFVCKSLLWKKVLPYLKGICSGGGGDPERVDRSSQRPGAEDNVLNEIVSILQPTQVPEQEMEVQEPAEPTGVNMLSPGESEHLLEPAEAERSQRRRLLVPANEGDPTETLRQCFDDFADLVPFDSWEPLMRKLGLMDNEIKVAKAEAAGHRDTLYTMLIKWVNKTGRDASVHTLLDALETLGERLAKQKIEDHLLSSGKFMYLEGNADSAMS
# Protein Mdm4 (Homo sapiens) + E3 ubiquitin-protein ligase Mdm2 (Homo sapiens), sequence (O15151 whole entry, looked up): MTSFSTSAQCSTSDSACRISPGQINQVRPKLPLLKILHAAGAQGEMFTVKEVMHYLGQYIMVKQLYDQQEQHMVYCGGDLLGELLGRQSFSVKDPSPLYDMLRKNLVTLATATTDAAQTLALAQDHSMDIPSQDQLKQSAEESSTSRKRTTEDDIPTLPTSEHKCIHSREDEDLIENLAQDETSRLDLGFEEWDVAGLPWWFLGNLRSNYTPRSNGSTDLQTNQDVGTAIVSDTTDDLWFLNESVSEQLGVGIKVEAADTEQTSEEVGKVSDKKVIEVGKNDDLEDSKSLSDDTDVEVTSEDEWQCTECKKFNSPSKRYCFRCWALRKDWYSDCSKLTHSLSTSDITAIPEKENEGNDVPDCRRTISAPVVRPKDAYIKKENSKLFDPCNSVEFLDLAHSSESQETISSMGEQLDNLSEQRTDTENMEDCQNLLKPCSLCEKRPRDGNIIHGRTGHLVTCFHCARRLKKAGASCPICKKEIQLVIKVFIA
# Protein Mdm4 (Homo sapiens) + E3 ubiquitin-protein ligase Mdm2 (Homo sapiens), sequence (Q00987 whole entry, looked up): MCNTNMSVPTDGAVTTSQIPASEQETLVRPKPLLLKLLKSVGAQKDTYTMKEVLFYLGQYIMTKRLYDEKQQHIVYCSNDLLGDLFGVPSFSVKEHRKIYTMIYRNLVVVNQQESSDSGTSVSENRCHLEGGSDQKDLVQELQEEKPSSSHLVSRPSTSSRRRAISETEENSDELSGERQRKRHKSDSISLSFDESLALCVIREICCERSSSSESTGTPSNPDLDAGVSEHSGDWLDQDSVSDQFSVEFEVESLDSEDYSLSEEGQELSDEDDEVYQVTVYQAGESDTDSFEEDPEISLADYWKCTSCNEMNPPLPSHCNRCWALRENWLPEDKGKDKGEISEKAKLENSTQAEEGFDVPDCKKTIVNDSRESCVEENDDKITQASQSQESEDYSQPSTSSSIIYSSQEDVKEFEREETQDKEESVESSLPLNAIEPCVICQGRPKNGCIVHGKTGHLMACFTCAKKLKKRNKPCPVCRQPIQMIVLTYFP
# PEG-3, sequence (Q6IN02 whole entry, looked up): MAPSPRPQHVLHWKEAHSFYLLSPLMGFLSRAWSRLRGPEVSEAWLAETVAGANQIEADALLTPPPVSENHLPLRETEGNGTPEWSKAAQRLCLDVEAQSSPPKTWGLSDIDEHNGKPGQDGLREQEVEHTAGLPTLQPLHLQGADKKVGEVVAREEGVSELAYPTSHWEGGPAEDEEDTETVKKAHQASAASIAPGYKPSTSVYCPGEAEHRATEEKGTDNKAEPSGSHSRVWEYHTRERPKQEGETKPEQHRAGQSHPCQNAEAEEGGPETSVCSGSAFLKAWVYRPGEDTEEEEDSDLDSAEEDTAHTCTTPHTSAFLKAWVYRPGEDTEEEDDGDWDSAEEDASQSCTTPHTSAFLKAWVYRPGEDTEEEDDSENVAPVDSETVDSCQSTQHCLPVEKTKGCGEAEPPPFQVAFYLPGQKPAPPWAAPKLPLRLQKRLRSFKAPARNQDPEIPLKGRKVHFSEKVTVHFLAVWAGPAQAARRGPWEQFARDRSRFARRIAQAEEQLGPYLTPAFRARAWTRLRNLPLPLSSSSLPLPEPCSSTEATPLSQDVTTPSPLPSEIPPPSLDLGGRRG
smiles,measurement,setting,value
Cc1ccc(CS(=O)(=O)c2ncc(Cl)c(C(=O)Nc3nnc(C)s3)n2)cc1,inhibition,[1],103% (active)
same,inhibition,[2],31.5% (inactive)
same,inhibition,[3],104% (active)
same,activity,[4],97.2%
same,activity,[5],97.2%
COC1=C(N2CCOCC2)C(=O)c2ccccc2C1=O,inhibition,[6],29.1% (inactive)
same,activation (fluorescence interference),[7],4% (inactive)
Cc1ccsc1/C=N/NC(=O)Cc1cc(=O)[nH][nH]1,inhibition,[6],17.5% (inactive)
same,activation (fluorescence interference),[7],8.37% (inactive)
COc1cc(NC(=O)c2[nH]cnc2C(N)=O)cc(C(=O)Nc2cccc(C(F)(F)F)c2)c1,inhibition,[1],101% (active)
same,activity,[4],86.1%
same,activity,[5],53.4%
same,"activity, % sensitization",[8],36.3%
same,"activity, % sensitization",[9],52.5%
same,"activity, % sensitization",[10],5.71%
same,"activity, % sensitization",[11],43.7%
CC1CCCCC1NC(=O)/C(C#N)=C/C=C/c1ccccc1[N+](=O)[O-] (stereo not given),inhibition,[1],103% (active)
same,inhibition,[2],50.3% (active)
same,inhibition,[3],106% (active)
CCOc1c(Br)cc(/C=C2\C(=O)N(CCC#N)N=C2C)cc1OC,inhibition,[6],13.1% (inactive)
same,activation (fluorescence interference),[7],1.73% (inactive)
COc1ccc(-c2nc3cc(C)ccn3c2NC2CCCCC2)cc1SC1CCCCC1,inhibition,[6],15.6% (inactive)
same,activation (fluorescence interference),[7],-1.22% (inactive)
COc1cccc(/C=N/Nc2cc(C)nc(-c3ccccc3O)n2)c1O,inhibition,[1],99.7% (active)
same,inhibition,[12],94.4% (active)
same,inhibition,PEG-3 [13],100%
same,inhibition,PEG-3 [14],102%
C#CCOCCOCCOCCNc1nc(N2CCN(C(=O)CCCCCCCCCCNC(=O)[C@H](CCCCN)n3cc(C)nn3)CC2)nc(N2CCN(C(=O)CCCCCCCCCCNC(=O)[C@H](CO)n3cc(CCCSC)nn3)CC2)n1,inhibition,[6],4.3% (inactive)
same,activation (fluorescence interference),[7],3.38% (inactive)
O=C(/C=C/Sc1ncn[nH]1)c1ccc(Cl)cc1,inhibition,[1],103% (active)
CCC(=O)Nc1c(S(=O)(=O)c2ccccc2)c2nc3ccccc3nc2n1Cc1ccccc1,inhibition,[6],16.3% (inactive)
same,activation (fluorescence interference),[7],-0.44% (inactive)
Cc1c(-c2nn(C)c(=O)c3ccccc23)oc2ccc(F)cc2c1=O,inhibition,[6],77.4% (active)
same,activation (fluorescence interference),[7],2.5% (inactive)
CCN(CC)S(=O)(=O)c1ccc(NC(=O)c2cccnc2Cl)c(NC(=O)c2cccnc2Cl)c1,inhibition,[1],75.5% (active)
same,inhibition,[2],91.6% (active)
same,inhibition,[3],62.3% (active)
CC1=NN(c2ccc(Cl)c(C(=O)O)c2)C(=O)/C1=C/c1ccc(-c2ccccc2[N+](=O)[O-])o1,inhibition,[6],16.8% (inactive)
same,activation (fluorescence interference),[7],6.42% (inactive)
CCCCCCCCCCOC(=O)Cn1c(COc2ccc(C)cc2)[n+](C)c2ccccc21,inhibition,[1],103% (active)
same,inhibition,[6],81.3% (active)
same,activation (fluorescence interference),[7],25.8% (inactive)
same,IC50,[15],> 100 µM (inactive)
O=S(=O)(Nc1ccc(O)c2ccccc12)c1ccc(OC(F)(F)F)cc1,inhibition,[6],21.3% (inactive)
same,activation (fluorescence interference),[7],-2.71% (inactive)
CCN(CC(=O)NCc1cccs1)C(=O)c1cccc(S(=O)(=O)Nc2ccccc2OC)c1,inhibition,[6],36.9% (inactive)
same,activation (fluorescence interference),[7],-3.02% (inactive)
COCC(C)OC(=O)c1c(N)n(CCCN2CCOCC2)c2nc3ccccc3nc12 (stereo not given),inhibition,[6],12.4% (inactive)
same,activation (fluorescence interference),[7],0.94% (inactive)
CC(C)c1ccccc1OCC(O)CN(CC(O)COc1cccc2ccccc12)C(C)C (stereo not given),inhibition,[6],16.9% (inactive)
same,activation (fluorescence interference),[7],14.2% (inactive)
O=C(N/N=C\c1cccnc1)c1cc(-c2ccccc2)nc2c(Cl)cccc12,inhibition,[6],11.8% (inactive)
same,activation (fluorescence interference),[7],2.87% (inactive)
O=[N+]([O-])c1c(NCCO)cc(Sc2nc3ccccc3s2)c2nonc12,inhibition,[1],102% (active)
same,inhibition,[6],19.9% (inactive)
same,activation (fluorescence interference),[7],4.65% (inactive)
CN(C)CC(O)COc1ccc(C(C)(C)c2ccc(OCC(O)CN(C)C)cc2)cc1 (stereo not given),inhibition,[1],94.2% (active)
same,inhibition,[12],53% (active)
same,inhibition,PEG-3 [13],101%
same,inhibition,PEG-3 [14],99.7%
COc1ccc(C(CCN(Cc2ccc(OC)c(OC)c2)C(=O)CCl)c2ccccc2)cc1 (stereo not given),inhibition,[1],103% (active)
same,activity,[4],99.7%
same,activity,[5],99.7%
CCOC(=O)/C(=C\c1ccc([N+](=O)[O-])cc1)C(=O)c1cc(C(C)=O)c(Nc2ccccc2)s1,inhibition,[1],100% (active)
same,activity,[4],95.3%
same,activity,[5],95.6%
O=C(CN1CCN(S(=O)(=O)c2ccc3ccccc3c2)CC1)NC(=O)NC1CCCCC1,inhibition,[6],26.3% (inactive)
same,activation (fluorescence interference),[7],20% (inactive)
CC(NC(=O)c1ccccc1SCC(=O)N1CCCC1)c1ccccc1 (stereo not given),inhibition,[6],22.9% (inactive)
same,activation (fluorescence interference),[7],-8.17% (inactive)
CC(=O)Nc1ccc(NC(=O)C(C)OC(=O)c2ccccc2C(=O)c2ccc(Cl)c([N+](=O)[O-])c2)cc1 (stereo not given),inhibition,[1],102% (active)
same,inhibition,[16],72.6% (active)
same,inhibition,[17],102%
same,inhibition,[18],98.8%
O=C(CC(O)(C(F)(F)F)C(F)(F)F)Nc1ccc(Cl)c(Cl)c1,inhibition,[1],103% (active)
same,activity,[4],61.6%
same,activity,[5],63.1%
Cc1[nH]c(=O)c(C(=O)/C=C/c2ccccc2)c2c1CCCC2,inhibition,[1],103% (active)
same,inhibition,[2],81.1% (active)
same,inhibition,[3],105% (active)
